Screening data from PubChem.
In the library only some 2.2% were active in any assay of this set; here they are far more common.
Ba/F3 V617F tox = reduce viability of Ba/F3 cells dependent on JAK2V617F; Ba/F3 EpoR-JAK2V617F viability, ATP luminescence; inhibition, % at 5.6 µM; hit rate 1.1% among 220,000; AID 1446;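 active = inhibition above the campaign mean plus 3 SD over all tested compounds, cut at about 24% in these data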;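 note: cytokine-independent growth of Ba/F3 cells driven by EpoR plus mutant JAK2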
IEC-6 tox = IEC-6 cytotoxicity, counter-screen for KLF5 inhibitors; luminescence viability; inhibition, % at 5 µM; hit rate 0.78% among 290,000; in the data active = inhibition above about 22%
APP transl inh = APP translation inhibition; SH-SY5Y APP 5'UTR-luciferase reporter, luminescence; AID 1285; inhibition, % at 2 µM; hit rate 0.82% among 190,000;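 active = inhibition above a set limit, derived from the sample mean plus 3 SD, cut at about 45% in these data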
aSyn UTR inh = 5' untranslated region of α-synuclein, MLPCN primary screen | hit rate 0.82% among 300,000 | inhibition, % (tested at 7.5 µM) | AID 1813 | alpha-synuclein 5'UTR reporter, inhibitor activity; in the data active = inhibition above about 60%;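 note: H4 neuroglioblastoma cells stably carrying SNCA 5'UTR luciferase fusion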
KLF5 inh = suppresses KLF5 promoter-driven expression; DLD-1 KLF5 promoter-luciferase reporter, luminescence; inhibition, % at 5 µM; hit rate 0.23% among 290,000;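 active = inhibition above a per-plate limit of that plate's mean compound inhibition plus 3 SD, cut at about 60% in these data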;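 note: higher means less KLF5 promoter-driven luciferase light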
BaF3 tox = counter-screen for JAK2V617F inhibitors: parental Ba/F3 viability inhibitors. CellTiter-Glo ATP luminescence. inhibition, % at 5.6 µM. hit rate 1.1% among 220,000;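 active = inhibition above a per-campaign cutoff, the mean inhibition of all tested compounds plus 3 SD, cut at about 27% in these data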
Large screens that a line does not name were inactive.

CN(C(=O)COC(=O)c1nc(Cl)c(Cl)c(Cl)c1Cl)C1CCS(=O)(=O)C1 (configuration not stated)	APP transl inh 59
Cc1ccccc1C(=O)O/N=C/c1c(N2CCOCC2)n(C)c2ccccc12	aSyn UTR inh 87
CN(C)c1ccc(NC(=S)c2ccccn2)cc1	aSyn UTR inh 97
Cc1nc2ccccc2c(=O)n1/N=C/c1c(O)ccc2oc3c(c12)CCCC3	aSyn UTR inh 86
CCc1ccccc1NC(=O)CN(C1CCCCC1)S(C)(=O)=O	none (no result: Ba/F3 V617F tox, APP transl inh, BaF3 tox)
CCOc1ccc(N2C(=O)CCC2=O)cc1	none
CC1(C)Cc2nc3oc4c(SCC(N)=O)ncnc4c3cc2CO1	none (no result: APP transl inh)
COc1ccc(-n2cc(-c3ccc(Cl)cc3)[nH]c2=S)cc1	none (no result: APP transl inh)
CC1CCc2c(sc(NC(=O)CSc3ncn[nH]3)c2C#N)C1 (configuration not stated)	aSyn UTR inh 91 (no result: APP transl inh)
CN1/C(=C\C(=O)CSc2nncn2C)C(C)(C)c2ccccc21	Ba/F3 V617F tox 37, BaF3 tox 47
CN(C)CCCn1cnc2c(c1=N)C(c1ccccc1)c1ccc3ccccc3c1O2 (configuration not stated)	aSyn UTR inh 90 (no result: Ba/F3 V617F tox, APP transl inh, BaF3 tox)
CCCCCCCCCCOC(=O)Cn1c(COc2cccc(C)c2)[n+](C)c2ccccc21	aSyn UTR inh 64.8 (no result: Ba/F3 V617F tox, APP transl inh, BaF3 tox)
CCCCCCCCCCOC(=O)Cn1c(COc2ccc(Cl)cc2)[n+](C)c2ccccc21	aSyn UTR inh 82.6 (no result: Ba/F3 V617F tox, APP transl inh, BaF3 tox)
Cc1ccc(NC(=O)c2cccs2)cc1	none
COc1ccccc1N(C)S(=O)(=O)c1ccc(Cl)c(C(=O)OCc2c(C)noc2C)c1	none
O=C1/C(=C/c2ccccc2[N+](=O)[O-])COc2ccccc21	APP transl inh 85.9
C=CCn1c(=O)c(C(=O)NCc2ccccc2Cl)c(O)c2ccccc21	none (no result: Ba/F3 V617F tox, APP transl inh, BaF3 tox)
Nc1ccc(NC(=O)Nc2ccc(N)cc2)cc1	none (no result: APP transl inh)
O=C(O)CSc1nnc(CNc2ccc(Cl)cc2)n1Cc1ccccc1	none
CN1/C(=C\C(=S)NC(=O)c2cccc(Br)c2)C(C)(C)c2ccccc21	Ba/F3 V617F tox 59, BaF3 tox 64
C[C@H]1C[C@H]2[C@@H]3CCC4=CC(=O)C=C[C@]4(C)[C@@]3(Cl)[C@@H](O)C[C@]2(C)[C@@]1(O)C(=O)CO	none
CCOC(=O)c1cc(C)nc(SC)c1C#N	none (no result: APP transl inh)
Cc1ccccc1Nc1nc(N)c2ccccc2n1	none
CCOC(=O)c1c(NC(=O)COc2ccccc2F)sc2c1CC(C)(C)NC2(C)C	none (no result: Ba/F3 V617F tox, IEC-6 tox, APP transl inh, KLF5 inh, BaF3 tox)
Cc1ccc(-c2cc(C(=O)N/N=C/C(Br)=C/c3ccccc3)n[nH]2)o1	none
N/C(=N\OC(=O)c1cccc(Br)c1)c1ccc([N+](=O)[O-])cc1	none (no result: Ba/F3 V617F tox, APP transl inh, BaF3 tox)
Cc1cc(C)cc(Cn2ncc(Cl)c(Cl)c2=O)c1	APP transl inh 58
Cc1ccc(C)c(NC(=S)NCc2ccc3[nH]c4c(c3c2)CCCC4)c1	APP transl inh 47
N=c1c2c(n(Cc3ccc(F)cc3)c3c1CCC3)CCC2	Ba/F3 V617F tox 49, BaF3 tox 65
O=C(NNC(=O)c1ccc[nH]1)c1cc(Cl)cc(Cl)c1	none (no result: Ba/F3 V617F tox, APP transl inh, BaF3 tox)
Cc1cccc(-n2c(=O)[nH]c3c(C(N)=O)nc(CC(C)C)nc32)c1	none
Cc1onc(-c2ccccc2)c1C(=O)NC(=S)NNC(=O)c1ccc(O)cc1O	Ba/F3 V617F tox 98.2, aSyn UTR inh 64.1, BaF3 tox 71.7
O=C1CN(C(=O)COC(=O)/C=C/c2ccc(S(=O)(=O)N3CCOCC3)cc2)c2ccccc2N1	none
COc1cc(NC(=O)N2CCNC2=O)cc(C(=O)Nc2cccc(C(F)(F)F)c2)c1	aSyn UTR inh 68 (no result: Ba/F3 V617F tox, IEC-6 tox, APP transl inh, KLF5 inh, BaF3 tox)
O=C(Nc1cc(S(=O)(=O)N2CCOCC2)ccc1-n1cncn1)c1ccc(Cl)cc1	none (no result: APP transl inh)
COc1ccccc1C(CCNCc1ccc(N(C)C)cc1)c1ccc(OC(C)C)cc1 (configuration not stated)	aSyn UTR inh 135 (no result: Ba/F3 V617F tox, APP transl inh, BaF3 tox)
CCOC(=O)c1c(C)[nH]c(C(=O)Nc2ccc(NC(C)=O)cc2)c1C	aSyn UTR inh 89
Cc1ccc(O)c(/C=N/NC(=O)c2[nH]ncc2Br)c1	none
COc1ccc(CNCCC(c2ccc(OC(C)C)cc2)c2ccccc2OC)cc1 (configuration not stated)	aSyn UTR inh 134 (no result: Ba/F3 V617F tox, APP transl inh, BaF3 tox)
Cc1ccc(NC(=O)C(=O)NCC2CCCN2S(=O)(=O)c2cccs2)c(C)c1 (configuration not stated)	none (no result: Ba/F3 V617F tox, IEC-6 tox, APP transl inh, KLF5 inh, BaF3 tox)
O=C(Cn1nnc(-c2ccc(Cl)cc2)n1)NC1CC2CCC1C2 (configuration not stated)	BaF3 tox 94.4
O=C1N/C(=C/c2ccc(Br)cc2)C(O)=C1C=NCc1ccccc1	APP transl inh 58.8
COC(=O)c1[nH]c2c(c1C)C(=O)CC(c1ccc(C)cc1)C2 (configuration not stated)	none
COCC1CCCCN1C(=O)c1cc(COc2ccc3ncccc3c2)on1 (configuration not stated)	none (no result: Ba/F3 V617F tox, APP transl inh, BaF3 tox)
CCCN(CCC)S(=O)(=O)c1ccc(C(=O)Nc2nnc(-c3cc(OC)cc(OC)c3)o2)cc1	aSyn UTR inh 82
Cn1c(=O)[nH]c(=O)c2c1nc(N1CCNCC1)n2CCOc1ccccc1	none
CCSc1nnc(NC(=O)c2cccc(OCc3c(C)noc3C)c2)s1	none
O=C1CC(c2ccccc2F)c2cc3c(cc2N1)CCC3 (configuration not stated)	Ba/F3 V617F tox 63, APP transl inh 64, aSyn UTR inh 65, BaF3 tox 77
COc1cc2nc(CN(C)Cc3ccc(C(C)(C)C)cc3)[nH]c(=O)c2cc1OC	none
CCCCCCCCCCOC(=O)Cn1c(COc2ccccc2)[n+](C)c2ccccc21	none (no result: Ba/F3 V617F tox, APP transl inh, BaF3 tox)
O=S(=O)(Nc1ccc(N2CCOCC2)cc1)c1ccc(F)cc1	BaF3 tox 90
Nc1ncc(-c2nnnn2-c2ccc(Cl)cc2)c(-c2ccc(Cl)cc2)n1	Ba/F3 V617F tox 28, BaF3 tox 32
COc1ccc(C2CC(C)(c3ccc(OC)cc3OC)Nc3ccccc3N2)c(OC)c1 (configuration not stated)	Ba/F3 V617F tox 62, BaF3 tox 72
Cc1nn(CC(=O)NC(C)C)c(C)c1[N+](=O)[O-]	none
CCOC(=O)c1cccc(NC(=O)/C(=C\c2ccccc2)NC(=O)c2ccccc2Cl)c1	none
CCOC(=O)N1CCN(S(=O)(=O)c2ccc(C(=O)NNc3nc4ccc(Cl)cc4s3)cc2)CC1	aSyn UTR inh 67.1
Cc1ccc(C2C(C#N)=C(N)Oc3cc(N)ccc32)cc1 (configuration not stated)	none (no result: Ba/F3 V617F tox, APP transl inh, BaF3 tox)
CCOc1cc(NC(=S)NCCCN2CCOCC2)c(OCC)cc1NC(=O)C(C)C	none
Cc1ccc(Oc2ccc(-c3nc(N)nc(N)n3)cc2)cc1C	APP transl inh 92
Cc1cc(C)n(C(=O)c2cc([N+](=O)[O-])cc([N+](=O)[O-])c2)n1	none (no result: Ba/F3 V617F tox, APP transl inh, BaF3 tox)
CCN1CCc2c(sc(N)c2C#N)C1	APP transl inh 66
COc1ccc(NC(=O)c2cc([N+](=O)[O-])ccc2O)cc1	aSyn UTR inh 85, KLF5 inh 84
Cc1ccc(C)c(N=Nc2ccc(O)c3ncccc23)c1	none
